# Assay results published in PubChem BioAssay (NCI).
# About 83,000 compounds went through this panel and 20% of them were active in at least one assay; those are over-represented in the sample as a whole.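 For each line, cells grew in 96-well plates with the test compound present at a single concentration for 48 hours.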 Unmarked numbers belong to inactive results. Calls of active or inactive are those of the source. Rule for the calls: active = growth percent below 10; inactive = the rest.
# Assays:
# Test in all cases: NCI-60 one-dose screen, 48 h (100 = growth as untreated, 0 = no growth, -100 = all killed)
# Conditions in all cases: 10 µM
# [1] = system: HT29 colon
# [2] = system: SNB-75 CNS
# [3] = system: SNB-19 CNS
# [4] = system: U251 CNS
# [5] = system: PC-3 prostate
# [6] = system: SK-MEL-5 melanoma
# [7] = system: UACC-62 melanoma
# [8] = system: LOX IMVI melanoma
# [9] = system: SK-MEL-28 melanoma
# [10] = system: SK-MEL-2 melanoma
# [11] = system: EKVX NSCLC
# [12] = system: SN12C renal
# [13] = system: UO-31 renal
# [14] = system: TK-10 renal
# [15] = system: ACHN renal
# [16] = system: CAKI-1 renal
# [17] = system: A498 renal
# [18] = system: CCRF-CEM leukemia
# [19] = system: MOLT-4 leukemia
# [20] = system: SR leukemia
SMILES,growth [1],growth [2],growth [3],growth [4],growth [5],growth [6],growth [7],growth [8],growth [9],growth [10],growth [11],growth [12],growth [13],growth [14],growth [15],growth [16],growth [17],growth [18],growth [19],growth [20]
C[N+](C)(C)c1ncnc2nc[nH]c12,104%,70%,94.9%,93.9%,115%,85.4%,90.4%,90.4%,108%,75.8%,89.1%,108%,84%,103%,91.1%,83%,98.3%,102%,98.6%,78.4%
N=c1c2c(-c3ccccc3)c(-c3ccccc3)n(Cc3ccccc3)c2ncn1CCCO,0.266% (active),39.7%,48.3%,24.5%,33.8%,-4.56% (active),44.2%,13%,49.8%,47%,36.5%,40.3%,-0.199% (active),35.4%,26.1%,13.9%,17.6%,28.9%,-10.9% (active),-33.5% (active)
CCN(CC)CCNc1ccc(CO)c2oc3cc(Cl)ccc3c(=O)c12,52.8%,69.7%,97%,79.7%,77.4%,53.9%,73.1%,70.5%,97.8%,128%,88.7%,76.3%,54.4%,82.7%,60.9%,87.3%,50.9%,66.6%,62.3%,50.1%
Clc1ccccc1N=Cc1ccc2c(c1)OCO2,96.3%,95%,105%,94.9%,107%,107%,103%,98.9%,110%,108%,99.7%,92%,80%,107%,111%,93.6%,102%,88.8%,87.9%,89%
CCCCN(CCCC)CCCCCCCCC(O)c1cc2ccccc2c2ccccc12 (stereo not given),32.9%,61.8%,67.9%,49.3%,45.2%,70%,61.8%,49.2%,79.6%,84.7%,60.4%,64.9%,52.3%,79%,59.9%,71.9%,46%,37.4%,39%,37.6%
COc1cc(-c2nc(-c3nnc(-c4ccccc4Cl)o3)c3ccccn23)cc(OC)c1OC,91.4%,79.4%,101%,96.9%,74.2%,80.2%,69.8%,77.9%,94.6%,79%,92.2%,82.9%,67.6%,106%,68.3%,86.2%,84.3%,51.4%,56.3%,72.2%
CCN(CC)CCSCCCNc1c2ccc(Cl)cc2nc2ccc(OC)cc12,-58.1% (active),-97.8% (active),-38.4% (active),-70.6% (active),-30.3% (active),-99.1% (active),-72.9% (active),-80% (active),-67% (active),-77.5% (active),-20.2% (active),-32% (active),-29.1% (active),-4.3% (active),-78.3% (active),-22.8% (active),-77.7% (active),-20.4% (active),-19.9% (active),-19.8% (active)
COc1ccc2c(c1)C(=O)c1c-2c(=O)n(CCCN(C)C)c2cc(OC)c(OC)cc12,60.6%,48.9%,59.2%,43.8%,72.2%,86.8%,77%,17.3%,111%,69%,113%,53.1%,64.6%,102%,31.9%,10.6%,85.5%,15.4%,13.8%,1.53% (active)
